Records with an inconclusive call do not appear. Activity calls are given as the source filed them. How the source made its calls, unless noted: active means hit-call score of the fitted dose curve at least 0.9, where 1 is the maximum; inconclusive means response in the unintended direction; inactive means score below 0.9.
What was measured:
[1] = ATG_TAL_CIS: Attagene CIS-FACTORIAL HepG2 Assay for human TAL Basal Promoter (AID 2282966; active means hit-call score of the fitted dose curve at least 0.9, where 1 is the maximum; inactive means score below 0.9;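 further: background control endpoint measuring basal TAL promoter reporter mRNA not a specific factor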); settings: HepG2 Attagene cis-factorial TAL promoter reporter; actives raise or lower the signal
Outline: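 HepG2 cells were transiently transfected with promoter-driven multiplexed reporter units and dosed for 24 h. Reporter mRNA was measured by RT-PCR with capillary electrophoresis fluorescence; bidirectional fits used DMSO as baseline, serving as a background control.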

[2] = ATG_TGFb_CIS: Attagene CIS-FACTORIAL HepG2 Assay for human Transforming Growth Factor (TGF) (AID 2282967; active means hit-call score of the fitted dose curve at least 0.9, where 1 is the maximum; inactive means score below 0.9); settings: HepG2 Attagene CIS TGFb reporter, mRNA transcription; actives raise or lower the signal
Outline: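 Multiplexed cis-reporter HepG2 system, 24 h treatment; mRNA induction read by fluorescence after RT-PCR and CE; DMSO negative control, bidirectional curve fitting.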

[3] = target: X-box-binding protein 1 (Homo sapiens) (UniProt P17861); experiment: ATG_Xbp1_CIS: Attagene CIS-FACTORIAL HepG2 Assay for human X-box Binding Protein 1 (XBP1) (AID 2282972; active means hit-call score of the fitted dose curve at least 0.9, where 1 is the maximum; inactive means score below 0.9); settings: HepG2 XBP1 cis-element reporter, Attagene multiplex; actives raise or lower the signal
Outline: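 HepG2, transient MRTU transfection (cis-promoter driven), 24 h compound exposure. Total RNA → oligo(dT) RT → PCR → 6-FAM labeling → HpaI cut → CE. Bidirectional fit vs DMSO.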

[4] = ATG_GAL4_TRANS: Attagene TRANS-FACTORIAL HepG2 Assay for GAL4 (Internal Marker) (AID 2282976); settings: HepG2 Attagene TRANS GAL4 internal marker reporter
Outline: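 HepG2 cells transiently transfected with multiplexed GAL4-UAS reporter constructs were dosed for 24 h. Reporter mRNA was measured by RT-PCR, 6-FAM primer extension, HpaI digestion and capillary electrophoresis, and gain of signal was fitted relative to DMSO.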

[5] = target: Glucocorticoid receptor (Homo sapiens) (UniProt P04150); experiment: ATG_GR_TRANS: Attagene TRANS-FACTORIAL HepG2 Assay for human Glucocorticoid Receptor (GR) (AID 2282978); settings: HepG2 Attagene TRANS GR reporter, mRNA transcription;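 further: activators score as hits since higher reporter transcript over DMSO is fitted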
Outline: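 Exogenous NR-GAL4 fusion activity was assessed through induced GAL4-UAS reporter transcripts in transfected human HepG2 cells, quantified after 24 h by RT-PCR and fluorescent capillary electrophoresis with DMSO as baseline.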

[6] = target: Hepatocyte nuclear factor 4-alpha (Homo sapiens) (UniProt P41235); experiment: ATG_HNF4a_TRANS: Attagene TRANS-FACTORIAL HepG2 Assay for human Hepatocyte Nuclear Factor 4 alpha (HNF4a) (AID 2282982); settings: HepG2 HNF4a transactivation reporter, mRNA readout
Outline: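 HepG2 cells transiently transfected with multiplexed GAL4-UAS reporter units responsive to chimeric NR-GAL4 proteins; compound exposure 24 h. Reporter mRNA quantified by RT-PCR, 6-FAM labelling, HpaI digestion and capillary electrophoresis; gain of signal versus DMSO baseline.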

[7] = ATG_M_06_TRANS: Attagene TRANS-FACTORIAL HepG2 Assay for M06 Transcription Factor (Internal Marker) (AID 2282983); settings: HepG2 Attagene TRANS M06 internal marker reporter;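 further: reporter transcript level by RT-PCR then capillary electrophoresis fluorescence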
Outline: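 HepG2 cells transiently transfected with multiplexed GAL4-UAS reporter transcription units; after 24 h compound exposure, reporter mRNA measured by RT-PCR, FAM-labelled primer extension, HpaI digestion and capillary electrophoresis. Gain-of-signal fitted versus DMSO baseline; background control readout.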

[8] = ATG_M_32_TRANS: Attagene TRANS-FACTORIAL HepG2 Assay for M32 Transcription Factor (Internal Marker) (AID 2282984); settings: HepG2 Attagene TRANS M32 internal marker reporter
Outline: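 HepG2 cells transiently transfected with multiple GAL4-UAS reporter transcription units, dosed for 24 hours; reporter mRNA quantified by RT-PCR, 6-FAM primer extension, HpaI digestion and capillary electrophoresis. Gain-of-signal fitted versus DMSO baseline; internal background-control marker.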

[9] = target: Transcriptional activator Myb (Homo sapiens) (UniProt P10242); experiment: ATG_Myb_CIS: Attagene CIS-FACTORIAL HepG2 Assay for human Myeloblastosis (Myb) Proto-Oncogene Transcription Factor (AID 2282986; active means hit-call score of the fitted dose curve at least 0.9, where 1 is the maximum; inactive means score below 0.9); settings: HepG2 Attagene CIS-FACTORIAL Myb reporter transcription; actives raise or lower the signal
Outline: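 In this HepG2 transient-transfection format, cis-regulated reporter mRNA is quantified 24 h post-dosing by RT-PCR with capillary electrophoresis, fitted bidirectionally to DMSO baseline.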

[10] = target: Nuclear respiratory factor 1 (Homo sapiens) (UniProt Q16656); experiment: ATG_NRF1_CIS: Attagene CIS-FACTORIAL HepG2 Assay for human Nuclear Respiratory Factor 1 (NRF1) Orphan Gene (AID 2282987; active means hit-call score of the fitted dose curve at least 0.9, where 1 is the maximum; inactive means score below 0.9); settings: HepG2 NRF1 cis-element reporter, Attagene multiplex; actives raise or lower the signal
Outline: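 Using DMSO as baseline, gain- or loss-of-signal was fitted for reporter mRNA levels in HepG2 cells transiently transfected with cis-regulated reporter units. Samples were taken 24 h after dosing and read by RT-PCR with capillary electrophoresis.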

[11] = ATG_VDRE_CIS: Attagene CIS-FACTORIAL HepG2 Assay for human Vitamin D Receptor Element (VDRE) (AID 2282968; active means hit-call score of the fitted dose curve at least 0.9, where 1 is the maximum; inactive means score below 0.9); settings: HepG2 VDRE cis-reporter transcription, actives raise or lower the signal
Outline: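 HepG2 cells transiently transfected with cis-element reporter units, dosed 24 h; reporter mRNA measured by RT-PCR, 6-FAM labeling, HpaI digestion and capillary electrophoresis. Activity fitted bidirectionally against DMSO baseline.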

[12] = target: Nuclear receptor subfamily 1 group I member 3 (Homo sapiens) (UniProt Q14994); experiment: ATG_CAR_TRANS: Attagene TRANS-FACTORIAL HepG2 Assay for human Constitutive Androstane Receptor (CAR) (AID 2282969); settings: HepG2 Attagene TRANS-FACTORIAL CAR reporter;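 further: activators raise reporter mRNA above DMSO so AC50 marks induction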
Outline: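 HepG2 cells transiently transfected with multiplexed GAL4-UAS reporter units expressing chimeric NR-Gal4 proteins; compound exposure 24 h. Reporter mRNA measured by RT-PCR, 6-FAM labelling, HpaI digestion and capillary electrophoresis; gain-of-signal fitted against DMSO baseline.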

[13] = target: Estrogen receptor (Homo sapiens) (UniProt P03372); experiment: ATG_ERa_TRANS: Attagene TRANS-FACTORIAL HepG2 Assay for human Estrogen Receptor alpha (ERa) (AID 2282970); settings: HepG2 Attagene TRANS ERa GAL4 reporter, mRNA
Outline: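 HepG2 cells transiently transfected with multiplexed GAL4-UAS reporter units; ERa activity read via exogenous chimeric NR-Gal4 protein. After 24 hour compound exposure, reporter mRNA measured by RT-PCR with 6-FAM labelling and capillary electrophoresis; gain-of-signal fitted relative to DMSO.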

[14] = target: Steroid hormone receptor ERR1 (Homo sapiens) (UniProt P11474); experiment: ATG_ERRa_TRANS: Attagene TRANS-FACTORIAL HepG2 Assay for human Estrogen-Related Receptor alpha (ERRa) (AID 2282971); settings: HepG2 Attagene TRANS reporter, ERRa transactivation
Outline: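 HepG2 cells transiently transfected with multiplexed GAL4-UAS reporter units reading chimeric ERRa-Gal4 activity; 24 h compound exposure. Reporter mRNA measured by RT-PCR, 6-FAM labelling, HpaI digest and capillary electrophoresis; gain of signal fitted versus DMSO baseline.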

[15] = ATG_M_19_TRANS: Attagene TRANS-FACTORIAL HepG2 Assay for M19 Transcription Factor (Internal Marker) (AID 2282974); settings: HepG2 Attagene TRANS-FACTORIAL M19 internal marker reporter
Outline: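 Using RT-PCR and capillary electrophoresis, reporter mRNA from transiently transfected human HepG2 cells was quantified following 24 h exposure; activity was fitted in the positive direction against DMSO.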

[16] = target: Estrogen-related receptor gamma (Homo sapiens) (UniProt P62508); experiment: ATG_ERRg_TRANS: Attagene TRANS-FACTORIAL HepG2 Assay for human Estrogen-Related Receptor gamma (ERRg) (AID 2282977); settings: HepG2 Attagene TRANS reporter, ERRg transactivation;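 further: hits increase reporter signal over DMSO so potencies reflect activators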
Outline: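 Transient HepG2 transfectants, 24 h compound exposure, GAL4-UAS reporter mRNA by RT-PCR/6-FAM labelling/capillary electrophoresis; positive direction vs DMSO.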

[17] = target: Oxysterols receptor LXR-alpha (Homo sapiens) (UniProt Q13133); experiment: ATG_LXRa_TRANS: Attagene TRANS-FACTORIAL HepG2 Assay for human Liver X Receptor alpha (LXRa) (AID 2282980); settings: HepG2 Attagene TRANS reporter, LXRa transactivation
Outline: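 HepG2 cells were transiently transfected with multiplexed reporter units driven by chimeric LXRa–GAL4 fusion proteins, then dosed for 24 h. Reporter mRNA was quantified by RT-PCR, fluorescent labelling and capillary electrophoresis; gain of signal fitted against DMSO baseline.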

[18] = target: Oxysterols receptor LXR-beta (Homo sapiens) (UniProt P55055); experiment: ATG_LXRb_TRANS: Attagene TRANS-FACTORIAL HepG2 Assay for human Liver X Receptor beta (LXRb) (AID 2282981); settings: HepG2 Attagene TRANS GAL4-LXRb reporter, mRNA
Outline: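 HepG2 cells transiently transfected with multiple reporter transcription units carrying chimeric NR-Gal4 proteins acting on GAL4-UAS reporters; compound exposure 24 h. Reporter mRNA quantified by RT-PCR, 6-FAM labelling, HpaI digestion and capillary electrophoresis; gain of signal versus DMSO.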

[19] = target: Nuclear receptor subfamily 4 group A member 2 (Homo sapiens) (UniProt P43354); experiment: ATG_NURR1_TRANS: Attagene TRANS-FACTORIAL HepG2 Assay for human Nuclear Receptor Related Protein 1 (NURR1) (AID 2282985); settings: HepG2 Attagene TRANS reporter, mRNA readout
Outline: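 HepG2 cells transiently transfected with GAL4-UAS reporter units and chimeric NR-Gal4 constructs; chemical exposure 24 h. Reporter mRNA quantified by RT-PCR, fluorescent labelling and capillary electrophoresis; gain of signal fitted relative to DMSO baseline.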

Measured: outcome

Chain of Hepatocyte nuclear factor 4-alpha (Homo sapiens) (P41235 whole entry, looked up, the tested form may be a part): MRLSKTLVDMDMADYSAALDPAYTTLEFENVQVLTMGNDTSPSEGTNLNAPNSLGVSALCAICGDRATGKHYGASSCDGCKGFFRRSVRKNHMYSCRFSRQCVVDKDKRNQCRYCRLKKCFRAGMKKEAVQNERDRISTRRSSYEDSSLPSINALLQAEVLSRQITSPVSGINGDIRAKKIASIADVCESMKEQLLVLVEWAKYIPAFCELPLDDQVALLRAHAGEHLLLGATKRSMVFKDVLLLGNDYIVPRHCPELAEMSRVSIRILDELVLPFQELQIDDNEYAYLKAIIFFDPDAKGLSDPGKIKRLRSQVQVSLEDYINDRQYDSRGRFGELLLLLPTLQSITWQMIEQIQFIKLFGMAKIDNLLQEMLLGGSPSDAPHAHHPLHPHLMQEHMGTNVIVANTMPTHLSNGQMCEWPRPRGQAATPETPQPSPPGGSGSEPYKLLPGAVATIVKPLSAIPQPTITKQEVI
Chain of Nuclear respiratory factor 1 (Homo sapiens) (Q16656 whole entry, looked up): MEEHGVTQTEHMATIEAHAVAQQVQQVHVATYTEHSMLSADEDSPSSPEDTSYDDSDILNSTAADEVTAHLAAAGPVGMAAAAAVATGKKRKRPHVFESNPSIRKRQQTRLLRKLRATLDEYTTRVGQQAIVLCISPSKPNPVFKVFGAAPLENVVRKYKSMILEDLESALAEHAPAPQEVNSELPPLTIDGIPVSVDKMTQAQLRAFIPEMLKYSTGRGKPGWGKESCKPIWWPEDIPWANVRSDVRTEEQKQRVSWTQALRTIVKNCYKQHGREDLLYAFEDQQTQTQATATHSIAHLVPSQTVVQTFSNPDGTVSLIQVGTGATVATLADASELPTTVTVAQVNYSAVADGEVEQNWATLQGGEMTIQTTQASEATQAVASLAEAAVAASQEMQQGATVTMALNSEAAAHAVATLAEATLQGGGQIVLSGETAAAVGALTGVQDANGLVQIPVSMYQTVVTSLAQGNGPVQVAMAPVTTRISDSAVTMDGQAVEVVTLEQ
Chain of Glucocorticoid receptor (Homo sapiens) (P04150 whole entry, looked up, the tested form may be a part): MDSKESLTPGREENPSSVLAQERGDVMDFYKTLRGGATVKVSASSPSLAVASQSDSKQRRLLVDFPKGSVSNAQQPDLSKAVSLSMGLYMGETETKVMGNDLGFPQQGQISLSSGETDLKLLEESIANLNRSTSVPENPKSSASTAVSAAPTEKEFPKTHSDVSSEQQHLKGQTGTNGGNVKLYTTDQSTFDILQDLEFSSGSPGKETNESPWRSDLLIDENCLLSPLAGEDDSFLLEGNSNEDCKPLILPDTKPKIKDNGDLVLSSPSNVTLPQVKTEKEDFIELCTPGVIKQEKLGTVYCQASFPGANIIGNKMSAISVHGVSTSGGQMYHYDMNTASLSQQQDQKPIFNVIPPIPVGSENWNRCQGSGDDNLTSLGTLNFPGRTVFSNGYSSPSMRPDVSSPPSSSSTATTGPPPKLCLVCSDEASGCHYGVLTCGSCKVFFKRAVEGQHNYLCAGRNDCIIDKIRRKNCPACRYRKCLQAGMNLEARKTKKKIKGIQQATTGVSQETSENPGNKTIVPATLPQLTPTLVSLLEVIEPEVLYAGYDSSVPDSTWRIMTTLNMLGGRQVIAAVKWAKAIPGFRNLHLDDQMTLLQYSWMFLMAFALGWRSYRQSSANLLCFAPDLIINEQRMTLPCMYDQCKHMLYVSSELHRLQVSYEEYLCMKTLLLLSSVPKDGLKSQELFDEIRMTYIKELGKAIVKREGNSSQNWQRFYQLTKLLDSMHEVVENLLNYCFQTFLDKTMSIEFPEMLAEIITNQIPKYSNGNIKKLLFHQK
Chain of Nuclear receptor subfamily 4 group A member 2 (Homo sapiens) (P43354 whole entry, looked up, the tested form may be a part): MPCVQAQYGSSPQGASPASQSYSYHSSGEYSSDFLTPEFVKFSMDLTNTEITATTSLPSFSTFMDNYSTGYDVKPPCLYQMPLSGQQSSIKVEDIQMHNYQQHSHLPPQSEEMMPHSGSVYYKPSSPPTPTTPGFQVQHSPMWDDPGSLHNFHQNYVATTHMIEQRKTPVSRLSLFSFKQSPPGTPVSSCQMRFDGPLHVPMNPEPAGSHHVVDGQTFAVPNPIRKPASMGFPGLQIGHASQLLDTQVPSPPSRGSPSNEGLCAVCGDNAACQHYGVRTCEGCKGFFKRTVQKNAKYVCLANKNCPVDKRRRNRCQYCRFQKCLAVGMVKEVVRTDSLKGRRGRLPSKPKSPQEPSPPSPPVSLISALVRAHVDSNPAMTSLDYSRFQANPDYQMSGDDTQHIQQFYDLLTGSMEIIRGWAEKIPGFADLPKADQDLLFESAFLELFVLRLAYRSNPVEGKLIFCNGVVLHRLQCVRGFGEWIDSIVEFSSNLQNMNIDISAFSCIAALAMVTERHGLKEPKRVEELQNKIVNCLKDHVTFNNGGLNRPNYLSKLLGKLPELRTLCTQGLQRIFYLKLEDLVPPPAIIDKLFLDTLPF
Chain of Oxysterols receptor LXR-beta (Homo sapiens) (P55055 whole entry, looked up, the tested form may be a part): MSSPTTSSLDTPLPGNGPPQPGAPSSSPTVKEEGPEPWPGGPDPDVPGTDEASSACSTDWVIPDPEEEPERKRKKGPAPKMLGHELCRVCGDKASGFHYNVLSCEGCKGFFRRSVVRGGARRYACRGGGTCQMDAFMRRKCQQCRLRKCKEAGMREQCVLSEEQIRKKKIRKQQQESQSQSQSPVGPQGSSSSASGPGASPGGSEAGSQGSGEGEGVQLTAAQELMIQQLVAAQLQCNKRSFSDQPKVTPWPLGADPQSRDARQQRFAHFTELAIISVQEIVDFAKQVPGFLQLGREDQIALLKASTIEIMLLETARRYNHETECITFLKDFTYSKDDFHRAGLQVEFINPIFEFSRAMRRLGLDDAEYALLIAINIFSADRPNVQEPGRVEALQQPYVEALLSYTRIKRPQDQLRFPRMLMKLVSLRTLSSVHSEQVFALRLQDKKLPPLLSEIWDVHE
Chain of X-box-binding protein 1 (Homo sapiens) (P17861 whole entry, looked up): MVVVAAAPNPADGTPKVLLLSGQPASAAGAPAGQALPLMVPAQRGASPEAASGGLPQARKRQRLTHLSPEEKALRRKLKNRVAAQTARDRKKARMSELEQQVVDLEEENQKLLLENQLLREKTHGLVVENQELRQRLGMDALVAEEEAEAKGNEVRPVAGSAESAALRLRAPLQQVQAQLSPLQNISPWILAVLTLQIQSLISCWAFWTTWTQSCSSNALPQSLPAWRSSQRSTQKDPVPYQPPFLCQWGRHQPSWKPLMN
Chain of Transcriptional activator Myb (Homo sapiens) (P10242 whole entry, looked up): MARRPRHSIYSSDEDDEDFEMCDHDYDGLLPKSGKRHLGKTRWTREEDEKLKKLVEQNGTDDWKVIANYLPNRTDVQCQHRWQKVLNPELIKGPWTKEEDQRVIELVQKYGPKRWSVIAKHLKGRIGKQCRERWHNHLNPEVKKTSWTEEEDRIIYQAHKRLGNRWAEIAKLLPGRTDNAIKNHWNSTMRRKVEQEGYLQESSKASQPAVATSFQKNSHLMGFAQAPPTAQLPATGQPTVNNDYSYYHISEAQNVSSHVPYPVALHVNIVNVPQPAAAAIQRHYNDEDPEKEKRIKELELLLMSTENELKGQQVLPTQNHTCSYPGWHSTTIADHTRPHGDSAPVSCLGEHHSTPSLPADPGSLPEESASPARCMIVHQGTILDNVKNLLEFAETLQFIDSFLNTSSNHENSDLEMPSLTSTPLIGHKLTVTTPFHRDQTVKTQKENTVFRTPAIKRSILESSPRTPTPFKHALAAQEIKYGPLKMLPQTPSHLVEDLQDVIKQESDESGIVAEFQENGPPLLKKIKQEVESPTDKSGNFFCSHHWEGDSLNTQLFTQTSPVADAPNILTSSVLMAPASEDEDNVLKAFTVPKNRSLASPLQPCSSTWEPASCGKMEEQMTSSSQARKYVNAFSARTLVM
Chain of Oxysterols receptor LXR-alpha (Homo sapiens) (Q13133 whole entry, looked up, the tested form may be a part): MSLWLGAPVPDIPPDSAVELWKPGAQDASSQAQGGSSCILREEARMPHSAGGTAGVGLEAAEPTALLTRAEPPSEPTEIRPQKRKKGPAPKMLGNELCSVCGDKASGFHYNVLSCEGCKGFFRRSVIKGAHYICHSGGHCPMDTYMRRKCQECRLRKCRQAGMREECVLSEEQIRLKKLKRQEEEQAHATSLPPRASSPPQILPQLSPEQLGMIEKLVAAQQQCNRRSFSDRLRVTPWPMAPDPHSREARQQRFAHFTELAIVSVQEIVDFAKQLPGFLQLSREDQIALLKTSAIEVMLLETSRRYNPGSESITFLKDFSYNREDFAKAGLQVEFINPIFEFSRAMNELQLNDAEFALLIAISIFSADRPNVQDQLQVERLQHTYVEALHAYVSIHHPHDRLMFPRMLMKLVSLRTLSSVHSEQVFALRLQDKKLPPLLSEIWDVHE
Chain of Nuclear receptor subfamily 1 group I member 3 (Homo sapiens) (Q14994 whole entry, looked up, the tested form may be a part): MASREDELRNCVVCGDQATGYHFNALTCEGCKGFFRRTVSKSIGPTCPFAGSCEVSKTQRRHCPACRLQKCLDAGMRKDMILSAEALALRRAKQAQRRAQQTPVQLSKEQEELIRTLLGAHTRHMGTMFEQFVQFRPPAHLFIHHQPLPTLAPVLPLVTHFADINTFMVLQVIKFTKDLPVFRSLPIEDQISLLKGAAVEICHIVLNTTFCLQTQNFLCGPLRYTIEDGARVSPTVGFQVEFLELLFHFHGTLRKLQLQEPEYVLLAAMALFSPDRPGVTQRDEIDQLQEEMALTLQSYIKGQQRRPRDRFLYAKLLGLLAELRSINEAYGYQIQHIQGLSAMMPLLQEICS
Chain of Steroid hormone receptor ERR1 (Homo sapiens) (P11474 whole entry, looked up, the tested form may be a part): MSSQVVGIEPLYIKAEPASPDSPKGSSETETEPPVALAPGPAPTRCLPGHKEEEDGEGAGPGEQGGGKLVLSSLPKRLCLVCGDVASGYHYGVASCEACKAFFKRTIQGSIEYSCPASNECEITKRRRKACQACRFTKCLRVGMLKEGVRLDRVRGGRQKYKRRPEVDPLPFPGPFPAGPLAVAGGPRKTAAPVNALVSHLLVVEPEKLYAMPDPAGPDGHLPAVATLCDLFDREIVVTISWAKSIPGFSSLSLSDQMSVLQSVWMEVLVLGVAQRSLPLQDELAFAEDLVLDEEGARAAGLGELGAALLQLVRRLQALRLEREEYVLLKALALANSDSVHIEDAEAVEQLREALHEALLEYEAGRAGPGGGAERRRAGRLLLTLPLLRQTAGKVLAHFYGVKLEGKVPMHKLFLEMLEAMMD

O=C(O)c1cccc([N+](=O)[O-])c1
inactive: [1] | [2] | [3] | [4] | [5] | [6] | [7] | [8] | [9] | [10]

NC(=O)Nc1ccc(Cl)cc1
not listed: [2] | [7] | [18] | [19]
inactive: all other assays above

Cc1cccc(Nc2ccccc2C(=O)O)c1C
not listed: [10] | [11] | [12] | [13] | [14] | [16] | [17]
inactive: all other assays above

CCC/C=C/C=O
inactive: [1] | [2] | [3] | [15] | [17] | [19] | [9] | [10]

O=c1[nH]c(=O)n([C@H]2CCCO2)cc1F
inactive: [1] | [2] | [3] | [6] | [7] | [19] | [9] | [10]

Nc1ccc(S(N)(=O)=O)cc1
inactive: [1] | [2] | [12] | [3] | [4] | [7] | [19] | [9] | [10]

CSc1nc(NC2CC2)nc(NC(C)(C)C)n1
inactive: [1] | [2] | [3] | [15] | [18] | [7] | [8] | [9] | [10]

CCCCCCCCCCN
not listed: [4] | [6] | [7] | [11] | [12] | [13] | [14] | [16]
inactive: all other assays above

— PubChem BioAssay (EPA / NIEHS)
